An excerpt weighted towards active compounds, which were near 3.4% of everything screened.
Tau fibril FP – qHTS for Inhibitors of Tau Fibril Formation, Fluorescence Polarization. K18 P301L tau heparin fibrillization, Alexa594 FP, 6 h. Potency, µM (series often up to 57.7 µM), for inactives: at the top dose activity, negative = inhibition, actives largely listed as inhibitors. 0.39% of 280,000 active. Microtubule-associated protein tau (Homo sapiens), P10636. AID 1468, 2008; also: nearly all actives have a fitted effect of over 55% in size
Target sequence (P10636 561-689 P618L limits assumed): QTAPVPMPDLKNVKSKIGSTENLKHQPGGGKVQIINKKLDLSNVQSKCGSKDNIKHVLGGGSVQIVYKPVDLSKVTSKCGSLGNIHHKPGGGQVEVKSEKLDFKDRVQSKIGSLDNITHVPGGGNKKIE
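Read-out: fluorescence polarization of Alexa 594-labeled tau (0.24 uM), 555 nm excitation, 632 nm emission. Mixtures held 15 uM unlabeled K18 P301L, compound and 20 uM heparin, pH 7 acetate buffer, incubated 6 hr at 37 C.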
Tau fluor counter – Counterscreen qHTS for Inhibitors of Tau Fibril Formation, Fluorescence Polarization. tau K18 P301L Alexa594 fluorescence, heparin fibrillization. Potency, µM (titrated, usually from 57.7 µM), for inactives: top-dose activity change, negative = decrease. AID 1463, 2008. 0.93% of 280,000 active; also: nearly all actives have a fitted effect of over 55% in size
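Human tau K18 P301L (15 uM unlabeled, 0.24 uM Alexa 594-labeled) in 100 mM sodium acetate pH 7 with 20 uM heparin, 6 hr at 37 C. ThT 30 uM added, 1 hr ambient; Alexa 594 FP and total fluorescence read at 555/632 nm.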
JMJD2E inh – qHTS Assay for Inhibitors of Human Jumonji Domain Containing 2E (JMJD2E); Lysine-specific demethylase 4E (Homo sapiens), B2RXH2; JMJD2E catalytic domain, FDH-coupled NADH fluorescence (FDH is formaldehyde dehydrogenase); Potency, µM (top dose mostly 57.1 µM), inactives show at the highest dose activity change, negative = inhibition, hits mostly inhibitors; 1.6% of 230,000 active; AID 2147, 2009; active = well fitted inhibition curve with a large enough effect, not every such curve was filed as active; inconclusive = small, poorly fitted or top-dose-only effect, or another doubt; inactive = no such curve, though single readings can be large or run the other way;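 also: 0% = wells with enzyme and -100% = buffer wells without enzyme; nearly all actives have a fitted effect of over 50% in size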
RGS12 GoLoco inh – qHTS Assay for Inhibitors of RGS12 GoLoco Motif Activity (Red Fluorophore). Guanine nucleotide-binding protein G(i) subunit alpha-1 (Homo sapiens), P63096. Gai1:RGS12 GoLoco peptide FP, rhodamine, 10 min. Potency, µM (top dose mostly 61.6 µM), for inactives: at the top dose activity, negative = inhibition, most hits filed as inhibitors. 0.44% of 230,000 active. AID 880, 2007; active = well fitted inhibition curve with a large enough effect, not every such curve was filed as active; inactive = no such curve, though single readings can be large or run the other way; also: nearly all actives have a fitted effect of over 30% in size
Target sequence (P63096 whole entry, looked up): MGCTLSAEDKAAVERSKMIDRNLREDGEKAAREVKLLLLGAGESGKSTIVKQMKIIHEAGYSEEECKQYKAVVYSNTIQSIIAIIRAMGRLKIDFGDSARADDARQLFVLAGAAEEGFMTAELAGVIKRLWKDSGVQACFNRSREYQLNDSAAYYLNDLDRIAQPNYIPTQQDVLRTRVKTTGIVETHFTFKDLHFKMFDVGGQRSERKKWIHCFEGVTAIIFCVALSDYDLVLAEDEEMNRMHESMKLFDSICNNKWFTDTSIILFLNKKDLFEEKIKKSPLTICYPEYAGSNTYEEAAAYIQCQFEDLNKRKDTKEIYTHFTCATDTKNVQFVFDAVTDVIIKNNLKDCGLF
Tau ThT inhib – qHTS for Inhibitors of Tau Fibril Formation, Thioflavin T Binding; Microtubule-associated protein tau (Homo sapiens), P10636; recombinant tau K18 P301L (four-repeat tau fragment), heparin-induced fibrillization, ThT fluorescence; Potency, µM (doses to about 57.4 µM), for inactives: at the highest dose activity, negative = inhibition, hits mostly inhibitors; 2.1% of 270,000 active; also: nearly all actives have a fitted effect of over 55% in size
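K18 P301L tau (15 uM + 0.24 uM Alexa 594-tagged), heparin 20 uM, NaOAc pH 7, 6 h 37 C; ThT 30 uM, 1 h RT, ex 450/em 510 nm.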
An asterisk follows results filed as active; ? = inconclusive; / = no result given; ! = not active in a repeat; [ ] = remark or other dose. Unless noted, calls follow the shape of the dose curve; as a rule, active = well fitted curve in the direction sought with a large enough effect; inconclusive = small, poorly fitted or top-dose-only effect, or another doubt; inactive = no such curve, though single readings can be large; an effect the other way counts as inactive or inconclusive. Unless noted, % is scaled to controls: 0 for no effect and ±100 for the full control effect; potency is read from the fitted curve at half-maximal effect.

SMILES	Tau fibril FP	Tau fluor counter	JMJD2E inh	RGS12 GoLoco inh	Tau ThT inhib
COc1ccc(-c2cc(C(F)(F)F)nc(SCCC(=O)Nc3cccc(OC)c3)n2)cc1	?	?	/	/	-12.8%
Cc1cccc(-n2ncc3c(Nc4ccc(Oc5ccc(Cl)cc5)cc4)ncnc32)c1	12.6µM*	3.98µM*[quencher]	/	/	8.2%
O=C1NC(=Nc2ccc3ccccc3c2)S/C1=C/c1ccco1	?	?	-2.4%	44.4%	14.1µM*
COc1ccc(Nc2nnc(-c3ccc(C)c(S(=O)(=O)N4CCOCC4)c3)c3ccccc23)cc1	?	?	/	/	-4.4%
CCN1CC2=C(OC(N)=C(C#N)C2c2cccs2)/C(=C\c2cccs2)C1 (centres undefined)	-13.0%	?	?	38.4%	14.1µM*
O=C(CCc1ccc(O)cc1)c1c(O)cc(O)cc1O	2.5%	?	31.6µM*!	10.6%	?
O=C(Nc1ccc(-c2csc(Nc3ccc(Cl)cc3)n2)cc1)c1cc([N+](=O)[O-])cc(C(F)(F)F)c1	?	7.08µM*[quencher]	5.3%	0.2%	?
COc1ccc(NC(=O)/C(C#N)=C\c2ccc(N3CCOCC3)o2)cc1	17.1%	?	?	11.2%	12.6µM*
COc1ccccc1NC(=S)NNC(=O)c1nn(C)cc1Cl	-3.5%	-11.9%	10µM*	-3.6%	-15.9%
CSC1=NSC2=NC(=O)/C(=C/c3coc4ccc(O)cc4c3=O)C(=N)N12	-4.9%	?	?	67.3%	22.4µM*
COC(=O)c1c(NC(=O)c2nc3ccccc3s2)sc2c1CCN(C(C)=O)C2	-5.2%	-22.5%	-1.1%	20.2%	15.8µM*
O=C(COc1ccc(Cl)cc1)Nc1ccccc1C(=O)OCc1cc(=O)n2ccsc2n1	7.1%	1.9%	/	/	-0.2%
CC(C)CNC(=O)NC(=O)COc1c(F)c(F)cc(F)c1F	?	15.8µM*[quencher]	?	/	?
COc1ccc(C)cc1NC(=O)c1ccc2c(c1)nnn2C1CCCC1	11.1%	-27.9%	/	/	?
CN(C)S(=O)(=O)c1ccc2c(c1)N(CC(=O)N1CCN(c3cccc(Cl)c3)CC1)CCS2	13.6%	-22.1%	/	/	3.0%
Cc1c(CC(=O)NCCc2ccccc2)c(=O)oc2c(C)c3occ(C(C)(C)C)c3cc12	-0.8%	7.1%	/	/	8.4%
CCOC(=O)C1=C(C)OC2(O)c3ccccc3C(=O)C12O (centres undefined)	1.41µM*	-16.0%	?	4.2%	2µM*
CCCC[n+]1ccn(C2=C([O-])c3ccccc3C(=O)/C2=N\S(=O)(=O)c2ccc(Cl)cc2)c1	?	?	-16.1%	40.9%	11.2µM*
CCOC(=O)N1CCc2c(sc(NCc3ccc(N(C)C)cc3)c2C(=O)Nc2ccc(OC)cc2)C1	6.1%	?	/	/	?
Cn1ncc2c(N3CCN(c4ccccc4Cl)CC3)ncnc21	1.8%	-7.4%	/	/	-15.0%
O=c1cc(-c2cc(O)c(O)c(O)c2)oc2cc(O)cc(O)c12	4.6%	15.8µM*[quencher]	10µM*	-4.4%	7.94µM*
Cc1ccc(NC(=O)Nc2nnc(CSCCOc3ccc(Cl)cc3)s2)cc1	?	-24.9%	9.1%	11.3%	-2.5%
COc1ccc(OC)c(C2C(C(=O)Nc3ccc(C)cc3)=C(C)Nc3nnnn32)c1 (centres undefined)	-2.2%	-4.9%	/	/	-2.9%
CCOC(=O)N1CCC(NC(=O)c2ccc3c(c2)N(Cc2ccc(F)cc2)C(=O)c2ccccc2S3=O)CC1 (centres undefined)	-3.0%	-20.5%	/	/	-9.8%
O=c1/c(=C/c2ccccn2)sc2nc3ccccc3n12	?	-15.7%	-7.2%	-28.6%	?
SMILES	Tau fibril FP	Tau fluor counter	JMJD2E inh	RGS12 GoLoco inh	Tau ThT inhib
CC(Oc1ccc(Cl)cc1Cl)c1nc(-c2ccc(NC(=O)c3cccnc3)cc2)no1 (centres undefined)	15.8µM*	?	-1.0%	4.7%	-8.8%
COc1ccccc1NC(=O)c1sc2nc(C)c(C(=O)Nc3ccc(C)cc3C)c(-c3ccccc3Cl)c2c1N	?	-16.8%	/	/	?
O=C1C(Cl)=C(N2CCCCC2)C(=O)C(Cl)=C1c1cnc(N2CCCCC2)s1	22.4µM*	?	14.1µM*	-13.7%	15.8µM*
Cc1cccc(NC(=O)COc2ccc(/C=C\c3[nH]c(=O)[nH]c(=O)c3[N+](=O)[O-])cc2)c1	-6.5%	0.3%	-29.8%	15.2%	10µM*
CCN(CC)c1ccc(N=Cc2ccc([N+](=O)[O-])o2)cc1	11.2µM*	?	2.82µM*	15.1%	10µM*
CCS(=O)(=O)N1CCC(C(=O)N2CCc3ccccc3C2)CC1	?	15.8µM*[quencher]	-2.0%	/	?
COc1cccc(/C=N/NC(=O)c2ccc(=O)[nH]n2)c1O	-3.2%	-16.1%	12.6µM*	3.9%	?
CCOc1ccc(-c2nonc2NC(=O)c2ccccc2C)cc1	-5.7%	5.6%	/	/	7.8%
Cc1nn(-c2ccccc2)c2c1N(CC(=O)N1CCN(c3ccc(Cl)cc3)CC1)C(=O)CS2	-2.8%	2.4%	/	/	-9.8%
O=C1C(Cl)=C(NS(=O)(=O)c2ccc([N+](=O)[O-])cc2)C(=O)c2ccccc21	8.91µM*	2.51µM*[quencher]	-26.2%	-3.5%	2µM*
Cc1cccc(C2c3[nH]c4ccccc4c3CCN2C(=O)c2ocnc2C)n1 (centres undefined)	-6.2%[2.34 µM]	9.3%[2.34 µM]	22.4µM*	-12.2%	-3.4%
CCOc1ccc(OCC)c(NC(=O)CCC(=O)N2CCOc3ccccc32)c1	-4.8%	-1.2%	/	/	4.9%
O=C(O)CN1C(=O)/C(=C/c2ccc(N3CCCCC3)o2)SC1=S	?	-2.7%	31.6µM*	-196.8%	15.8µM*
CCC(=O)N1CCc2cc(CNC(=O)Nc3cc(OC)c(OC)c(OC)c3)ccc21	11.1%	-21.0%	/	/	-11.9%
COc1ccc(/C=N\Nc2ccc([N+](=O)[O-])cc2)c(C(=O)O)c1OC	5.9%	-18.0%	-5.8%	11.9%	12.6µM*
CCCCOc1[nH]c2nc(-c3ccco3)n(Cc3ccco3)c(=N)c2c1C#N	-11.1%	?	?	-1.4%	22.4µM*
O=C(Nc1ccc(F)cc1)Nc1nnc(COc2ccccc2F)s1	14.1µM*	?	6.7%	5.2%	10.4%
O=[N+]([O-])/C(C(Cl)=C(Cl)Cl)=C(/Sc1ccccc1)N1CCCCC1	?	-26.6%	?	3.9%	22.4µM*
CCOC(=O)c1c(C)[nH]c(C(=O)OCCOc2ccccc2C)c1C	0.4%	-18.3%	3.0%	-3.4%	?
O=C1[C@H]2[C@H]3C=C[C@@H](C4[C@H]3[C@@H]3C(=O)N(CN5CCSCC5)C(=O)[C@H]43)[C@H]2C(=O)N1CN1CCSCC1 (some centres undefined)	/	/	/	7.7%[14.2 µM]	/
Oc1ccc(NC(=S)N=Nc2c(O)[nH]c3ccc(Br)cc23)cc1	-2.3%	15.8µM*[quencher]	19.6%	-5.5%	5.01µM*
O=C(NC(=S)Nc1ccc(N2CCCCC2)cc1)c1cccs1	?	15.8µM*[quencher]	0.4%	10.8%	12.6µM*
CCOC(=O)C1=C(Cc2ccc(OC)cc2)C(=O)c2ccccc2C1=O	12.6µM*	?	?	66.7%	8.91µM*
